# Laboratory results from PubChem BioAssay (NCI).
# Compounds without any hit were thinned out: in the full panel of roughly 83,000, 20% have a hit.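 Step 1: grow cells in 96-well plates. Step 2: add test compound at a single concentration. Step 3: incubate 48 h. Step 4: record percent growth.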 A number with no mark means an inactive call. The source made the active and inactive calls. How the source made its calls: active means growth percent below 10; inactive means the rest.
# System: T-47D breast
# Assay: NCI-60 one-dose screen, 48 h (100 = growth as untreated, 0 = no growth, -100 = all killed)
# Details: 10 µM unless noted
row,SMILES,growth
1,CS(=O)(=O)Nc1cc(-c2ccc3ncnc(Nc4c(Cl)ccc5c4OCO5)c3c2)cnc1Cl,-30.6% (active)
2,O=C(Nc1cc(Cl)ccc1O)c1ccc(Nc2ccnc(C(F)(F)F)c2)cc1,4.61% (active)
3,Cc1cccc(N2CCN(CC(O)COc3ccc(Cl)cc3)CC2)c1 (centres undefined),94.4%
4,OCCOCCN(Cc1ccccn1)Cc1cc(I)cc(I)c1O,93.9%
5,COc1ccc(C2c3sc4c(F)cccc4c3Oc3nc[nH]c(=O)c32)cc1 (centres undefined),70.5%
6,N#Cc1cccc(F)c1,101%
7,C=C(C)[C@@H]1CC[C@]2(C(=O)NCC#CCN3CCN(C)CC3)CC[C@]3(C)[C@H](CC[C@@H]4[C@@](C)(CCC#N)[C@H](C(=C)C)CC[C@]43C)[C@@H]12,34.9%
8,O=C(O)c1[nH]c(=O)[nH]c(=O)c1[N+](=O)[O-],109%
9,O=c1c2cc(-c3ccccc3)sc2nc2sc(-c3ccccc3)nn12,99.3%
10,CCOC(=O)c1c(C)nc2c(c1N)CC(=O)N2Cc1cc(F)cc(Cl)c1,76.3%
11,COc1ccc(C(=S)N2CCN(c3ccccc3Cl)CC2)cc1OC,79%
12,C#Cc1cccc(Nc2ncnc3ccc(-c4cnc(N)nc4)cc23)c1,5.19% (active)
13,Cc1ccc(/C=C2\CN(C(=O)OC(C)(C)C)C/C(=C\c3ccc(C)cc3)C2=O)cc1,61.1%
14,COC(=O)/C(CCC=C(C)C)=C1\[C@@H](OC(C)=O)C[C@@]2(C)[C@H]1C[C@@H](O)[C@H]1[C@@]3(C)CC[C@H](NCCN)[C@@H](C)[C@@H]3CC[C@@]12C,83.2%
